Pol iota inh – blocks human DNA polymerase iota activity. Potency, µM (highest dose often 115 µM), without a hit: top-dose activity, negative = inhibition, actives largely listed as inhibitors. Pol iota fluorescent replication assay, 10 min. 1% of 390,000 active; note: potency is the fitted concentration of half-maximal effect
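Fluorescent replication assay read twice, at 0 min and 10 min after adding 50 nM (final) substrate. Enzyme (10 nM) and compounds were first incubated 15 min at room temperature; enzyme-free buffer wells were negative controls.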
PI5P4Ka inh – inhibitors of human PI5P4K alpha. 1.2% of 330,000 active. P48426. max response, %. PI5P4Kalpha enzyme, ADP-Glo luminescence, 60 min; active compounds read low; active = max response of -50% or lower; inconclusive = between -30% and -50%; inactive = -30% or higher; note: value at the top dose of about 77 µM; % is set by controls: 0 for no effect and ±100 for the full control effect
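Compounds were pin-transferred onto PI5P4Kalpha and substrate in HEPES pH 7.4 buffer with EGTA, CHAPS and 5% DMSO. ATP (5 microM final) started the reaction, which ran 60 minutes at room temperature before ADP-Glo detection.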
Pol eta inh-1 – DNA polymerase eta (human) inhibition. recombinant Pol eta, fluorescent DNA replication assay. Potency, µM (highest dose often 114 µM), for inactives: at the top dose activity change, negative = inhibition, most hits filed as inhibitors. Q9Y253. 1.2% of 390,000 active; note: potency is the fitted concentration of half-maximal effect; % is set by controls: 0 for no effect and ±100 for the full control effect
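Fluorescent replication assay: 50 nM final substrate added after a 15 min room-temperature compound preincubation with 10 nM enzyme. Signal taken at 0 min and again at 10 min.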
WRN inhibitor – WRN helicase (human) inhibition | 0.46% of 360,000 active | Potency, µM (series often up to 114 µM), for the others: top-dose activity change, negative = inhibition, actives largely listed as inhibitors | WRN helicase unwinding, fluorescent forked duplex, kinetic; note: potency is the fitted concentration of half-maximal effect; % is set by controls: 0 for no effect and ±100 for the full control effect; nearly all actives have a fitted effect of over 55% in size
Target sequence (Q14191 whole entry, looked up): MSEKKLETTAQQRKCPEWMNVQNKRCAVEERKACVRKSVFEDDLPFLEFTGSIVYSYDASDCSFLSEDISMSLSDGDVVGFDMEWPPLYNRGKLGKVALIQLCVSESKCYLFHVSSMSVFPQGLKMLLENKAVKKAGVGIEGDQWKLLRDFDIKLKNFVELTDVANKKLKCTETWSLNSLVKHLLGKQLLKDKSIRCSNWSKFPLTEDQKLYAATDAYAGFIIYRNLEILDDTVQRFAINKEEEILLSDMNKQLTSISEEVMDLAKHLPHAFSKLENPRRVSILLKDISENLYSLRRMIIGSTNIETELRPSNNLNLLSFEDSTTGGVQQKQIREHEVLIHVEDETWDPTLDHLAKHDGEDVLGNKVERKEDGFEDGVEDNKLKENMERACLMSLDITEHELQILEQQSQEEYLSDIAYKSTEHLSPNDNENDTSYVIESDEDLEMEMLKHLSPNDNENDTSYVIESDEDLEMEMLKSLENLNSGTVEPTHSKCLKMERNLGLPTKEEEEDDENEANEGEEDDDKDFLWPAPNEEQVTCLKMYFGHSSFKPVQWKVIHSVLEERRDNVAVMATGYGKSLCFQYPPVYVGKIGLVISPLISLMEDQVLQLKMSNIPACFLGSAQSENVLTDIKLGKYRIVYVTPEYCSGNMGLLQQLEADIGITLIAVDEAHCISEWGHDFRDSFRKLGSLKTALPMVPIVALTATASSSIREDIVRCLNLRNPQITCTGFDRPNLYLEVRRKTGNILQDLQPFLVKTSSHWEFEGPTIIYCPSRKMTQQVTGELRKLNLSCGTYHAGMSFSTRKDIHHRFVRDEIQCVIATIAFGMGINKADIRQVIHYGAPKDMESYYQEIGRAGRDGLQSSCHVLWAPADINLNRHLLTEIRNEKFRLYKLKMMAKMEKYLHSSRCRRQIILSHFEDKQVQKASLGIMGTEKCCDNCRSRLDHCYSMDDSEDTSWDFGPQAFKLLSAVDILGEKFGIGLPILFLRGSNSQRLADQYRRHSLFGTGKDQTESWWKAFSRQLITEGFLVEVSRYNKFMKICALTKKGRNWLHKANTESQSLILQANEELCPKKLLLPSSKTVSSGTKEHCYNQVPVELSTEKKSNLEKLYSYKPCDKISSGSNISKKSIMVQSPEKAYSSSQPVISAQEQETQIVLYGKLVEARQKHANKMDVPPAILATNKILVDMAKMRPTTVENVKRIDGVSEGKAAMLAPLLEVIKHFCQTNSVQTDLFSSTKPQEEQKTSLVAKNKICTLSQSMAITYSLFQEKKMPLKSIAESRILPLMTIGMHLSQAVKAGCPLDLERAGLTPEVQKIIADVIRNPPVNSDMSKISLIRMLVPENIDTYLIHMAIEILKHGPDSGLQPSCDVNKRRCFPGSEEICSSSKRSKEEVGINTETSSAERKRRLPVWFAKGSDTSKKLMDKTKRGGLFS
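Enzyme (20 nM final) and test compound sit together 15 min at room temperature before substrate addition. Substrate is a single-forked duplex oligonucleotide (100 nM) labelled with fluorophore and quencher, with 2 mM ATP; helicase unwinding raises red fluorescence, read kinetically.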
Pol kappa inh-1 – inhibitors of human DNA polymerase kappa | Potency, µM (top dose mostly 107 µM), inactives show top-dose activity, negative = inhibition, hits mostly inhibitors | Q9UBT6 | purified Pol kappa, fluorescent DNA synthesis assay, 10 min | 0.53% of 400,000 active; note: potency is the fitted concentration of half-maximal effect; % is set by controls: 0 for no effect and ±100 for the full control effect
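Here, compound and 10 nM enzyme are combined for 15 min at room temperature; adding 50 nM substrate (final) starts DNA synthesis, tracked by fluorescence at 0 and 10 min against buffer-only wells.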
POLB inh – blocks human DNA polymerase beta activity. P06746. Pol beta primer extension/strand displacement, fluorescence kinetic. Potency, µM (series often up to 114 µM), without a hit: at the highest dose activity change, negative = inhibition, actives largely listed as inhibitors. 1.3% of 340,000 active. AID 485314; note: potency is the fitted concentration of half-maximal effect; % is set by controls: 0 for no effect and ±100 for the full control effect
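Preincubation: enzyme (10 nM) with compound, 15 min, RT. Reaction: substrate added to 50 nM final. Reads: 0 and 10 min. Analysis: normalized, Hill fit.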
GALK inh confirm – confirmation of human galactokinase (GALK) inhibitors | shares compounds with Pol eta inh-1 | AID 2015 | 70% of 150 active | Potency, µM (doses to about 115 µM), for inactives: top-dose activity, negative = inhibition, hits mostly inhibitors | purified GALK, Kinase-Glo ATP depletion luminescence
Redox cycling – redox cycling activity in phenol red-HRP assay; shares compounds with Pol eta inh-1; Phenol red-HRP H2O2 redox cycling, absorbance 600 nm; Potency, µM (titrated, usually from 115 µM), without a hit: at the top dose activity change, negative = H2O2 signal, actives largely listed as inhibitors; 40% of 150 active
HEK293 tox – HEK-293 cytotoxicity, GALK inhibitor secondary | shares compounds with Pol eta inh-1 | HEK-293 viability, ATP luminescence (CellTiter-Glo), 24/48 h | Potency, µM (highest dose often 46.1 µM), without a hit: at the top dose activity change, negative = cytotoxicity, actives largely listed as inhibitors | 10% of 170 active; note: potency is the fitted concentration of half-maximal effect; % is set by controls: 0 for no effect and ±100 for the full control effect
Pol kappa inh-2 – Pol kappa (human) inhibition, cherry-pick confirmation. shares compounds with Pol eta inh-1. purified Pol-kappa, fluorescent strand-displacement substrate. Potency, µM, actives largely listed as inhibitors. 76% of 920 active; note: potency is the fitted concentration of half-maximal effect
Pol eta inh-2 – Pol eta (human) inhibition, cherry-pick confirmation | shares compounds with Pol eta inh-1 | Potency, µM, actives largely listed as inhibitors | AID 720502 | 64% of 2,600 active | Pol eta primer extension, TAMRA/BHQ fluorescence, 10 min; note: potency is the fitted concentration of half-maximal effect
The depositor's hits bear a star; u = inconclusive; x = no result shown; [ ] = dose if it differs, or a comment. Shown are actives, neighbours in structure and some others; about 2.8% of the full set was active somewhere. Unless noted, calls come from the whole dose curve; as a rule, active = well fitted curve in the direction sought with a large enough effect; inconclusive = small, poorly fitted or top-dose-only effect, or another doubt; inactive = no such curve, though single readings can be large; an effect the other way counts as inactive or inconclusive.

SMILES	Pol iota inh	PI5P4Ka inh	Pol eta inh-1	WRN inhibitor	Pol kappa inh-1	POLB inh	Pol eta inh-2	others
COc1ccc(N2CCN(CCCn3cnc4c(OC)ncnc43)CC2)cc1	x	-4	-6%	-4%	x	x	x
COc1ccc(C(=O)Nc2ccc3oc(-c4ccc(OC)cc4)nc3c2)cc1	19%	x	-9%	x	-5%	-1%	x
O=C(O)c1ccc2c(=O)n3cc(C(=O)c4ccccc4O)cc(Cl)c3nc2c1	u	u	8.9µM*	-35%	-51%	u	12*
COc1ccc(/C=C2\SC(=S)N(CCCC(=O)Nc3ccc(C(=O)O)cc3)C2=O)cc1OC	56µM*	4	u	u	-27%	u	x	Pol kappa inh-2=42*
Nc1ccc(/C=C/c2nc3ccccc3s2)cc1	-20%	x	x	x	-23%	x	x
CCOc1ccc(Nc2nc(Cc3nnc(SCC(=O)O)o3)cs2)cc1	u	x	50µM*	-28%[57.1 µM]	u	79µM*	u
Cc1cc(C(=O)NCc2cc(C(=O)O)co2)co1	u	-1	20µM*	-16%	79µM*	-7%	30*	Pol kappa inh-2=17*
CCCN(C/C=C/I)C1CCc2cccc(O)c2C1 (stereo unspecified)	x	x	x	x	1%[19.4 µM]	x	x
C=CCOc1ccc(Br)cc1/C=C1/SC(=Nc2ccc(C(=O)O)cc2)NC1=O	u	-72*	20µM*	-11%[11.6 µM]	-18%	u	85*
C=CCn1c(SCc2c(C)noc2C)nc2cc(C(=O)O)ccc2c1=O	22%	x	-17%	1%	-4%	-2%	x
CCOc1ccc(-c2c(C(=O)N/N=C(\C)c3cccnc3)nnn2-c2nonc2N)cc1	u	-4	-5%	-3%[11.6 µM]	-9%	23%	x
Cc1cc(C)c(OCC(=O)OC(C)C(=O)NC2CC2)c(C)c1 (stereo unspecified)	34%	4	-21%	1%	1%	4%	x
O=C(Cn1cc2c(n1)CCCC2)Nc1cc(C(F)(F)F)ccc1Cl	-5%	x	-18%	x	-9%	6%	x
COc1ccc2c(c1)cc(C(=O)N/N=C/c1c(O)c(C(=O)O)cc3ccccc13)n2C	u	-66*	40µM*	-14%[11.6 µM]	-22%	32µM*	85*	Pol kappa inh-2=75*
O=C(CCCn1c(=O)c2cccn2c2ccc(F)cc21)NCc1ccc(Cl)cc1	3%	x	-2%	x	1%	17%	x
Cc1cccc2cc(/C=N/NC(=O)c3ccccc3O)c(Cl)nc12	-14%	-1	u	u	-3%	28µM*	u
CCN(C(=O)CSc1nc2ccccc2n1CC(=O)Nc1ccccc1C)c1ccccc1	-16%	x	-15%	x	0%[60.1 µM]	-29%	x
Cc1ccc(S(=O)c2ccc([N+](=O)[O-])c3nonc23)cc1 (stereo unspecified)	x	-100*	14µM*	79µM*	x	x	34*	Pol kappa inh-2=u
N=C1/C(=C\c2ccc(Br)o2)C(=O)N=C2SC(CC(=O)N3CCCCC3)=NN12	u	-66*	22µM*	u	32µM*	u	85*
CC(=O)Nc1ccc(S(=O)(=O)Nc2ncccn2)cc1	18%	x	-6%	2%	8%	0%	x
COCCNC(=O)CSc1nc2cc3c(cc2c(=O)n1CCCCCC(=O)NCCc1ccc(OC)c(OC)c1)OCO3	41%	x	-19%	x	1%[60.1 µM]	-1%	x
Cc1ccccc1NC1=C/C(=N\S(=O)(=O)c2ccc(C(=O)O)cc2)c2ccccc2C1=O	0.89µM*	-29	5µM*	-34%[57.1 µM]	-11%	35µM*	x	GALK inh confirm=8.4µM*;Redox cycling=5.3µM*;HEK293 tox=25µM*
O=C(Nc1ccc(Cl)cc1C(=O)O)c1ccc2c(c1)C(=O)N(Cc1ccco1)C2=O	35µM*	-75*	79µM*	-30%[57.1 µM]	u	u	u
Cc1cccc(-n2c(C)cc(C(=O)C(=O)Nc3nncs3)c2C)c1	46%	x	50µM*	x	-5%	-1%	u	Pol kappa inh-2=u
Cc1cc[n+](CCC2CCCCC2)cc1	-12%	x	x	x	5%	x	x
SMILES	Pol iota inh	PI5P4Ka inh	Pol eta inh-1	WRN inhibitor	Pol kappa inh-1	POLB inh	Pol eta inh-2	others
C=CC1=C(C(=O)O)N2C(=O)C(NC(=O)Cc3ccccc3)C2SC1 (stereo unspecified)	13µM*	x	22µM*	u	79µM*	u	67*
N#Cc1c(NC(=O)c2ccc(Br)o2)n(-c2ccccc2)c2nc3ccccc3nc12	10µM*	-10	35µM*	4%	-5%	-1%	x	GALK inh confirm=27µM*;Redox cycling=5.3µM*;HEK293 tox=-12%
CC(C)C(CC(=O)NCc1ccco1)c1ccco1 (stereo unspecified)	u	-13	18µM*	u	u	u	u
CCCCCCCCCCCC[n+]1ccc(C)c2ccccc21	u	x	x	x	-11%	x	x
CC(=O)NS(=O)(=O)c1ccc(NC(=O)/C=C/c2ccc(C)o2)cc1	u	u	22µM*	-18%[11.6 µM]	u	-16%	43*
O=C(Nc1cccc2cccnc12)C1CCCC1	127%	2	-5%	5%	-7%	56%	x
Cc1cccc(N2CCN(S(=O)(=O)c3ccc4c(c3)C(C)(C)C(=O)N4C)CC2)c1C	u	u	22µM*	-9%[11.6 µM]	u	13µM*	u
C=CCOc1c(Br)cc(/C=C2\SC(=Nc3ccccc3)NC2=O)cc1OC	9%	-16	-16%	3%	-3%	1%	x
Cc1ccc(-n2ncc3c2CCCC3NC(=O)CCn2ccnc2C)cc1C (stereo unspecified)	14%	-4	-20%	-10%	-24%	x	x

From PubChem BioAssay
